Test results published in ChEMBL document CHEMBL3433997, “St. Jude Leishmania screening dataset” (2016).

Tests used:
Format in all cases: functional
[1] = target: Solute carrier family 2, facilitated glucose transporter member 1 (Homo sapiens) (UniProt P11166); assay: ST_JUDE_LEISH: Cytotoxicity at 2uM final concentration against transgenic Leishmania Mexicana promastigotes LmGLUT1 that are glucose transport deficient and complemented with the human glucose transporter GLUT1. Activity is measured by DNA content using SYBR green in vitro
[2] = target: Hexose transporter 1 (Plasmodium falciparum) (UniProt O97467); assay: ST_JUDE_LEISH: Cytotoxicity at 2uM final concentration against transgenic Leishmania Mexicana promastigotes LmPfHT that are glucose transport deficient and complemented with the Plasmodium falciparum hexose transporter. Activity is measured by DNA content using SYBR green in vitro
[3] = target: Glucose transporter (Leishmania mexicana) (UniProt O61059); assay: ST_JUDE_LEISH: Cytotoxicity at 2uM final concentration against transgenic Leishmania Mexicana promastigotes LmGT2 that are glucose transport deficient and complemented with the L. Mexicana glucose transporter 2. Activity is measured by DNA content using SYBR green in vitro

Solute carrier family 2, facilitated glucose transporter member 1 (Homo sapiens), sequence (P11166 whole entry): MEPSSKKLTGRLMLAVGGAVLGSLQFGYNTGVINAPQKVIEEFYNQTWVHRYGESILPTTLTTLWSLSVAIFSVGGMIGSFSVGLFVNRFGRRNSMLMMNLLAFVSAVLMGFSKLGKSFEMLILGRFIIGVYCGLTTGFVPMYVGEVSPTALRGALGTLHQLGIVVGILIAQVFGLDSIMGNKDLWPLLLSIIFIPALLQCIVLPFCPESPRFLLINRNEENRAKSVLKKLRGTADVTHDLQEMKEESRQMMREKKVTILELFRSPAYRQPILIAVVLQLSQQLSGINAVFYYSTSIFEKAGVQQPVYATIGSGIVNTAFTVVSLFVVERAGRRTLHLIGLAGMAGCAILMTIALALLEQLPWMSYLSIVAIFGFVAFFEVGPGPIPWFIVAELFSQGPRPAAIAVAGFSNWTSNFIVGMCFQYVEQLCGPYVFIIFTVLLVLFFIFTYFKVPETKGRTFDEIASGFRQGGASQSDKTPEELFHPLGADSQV

Compound | inhibition [1] [%] | inhibition [2] [%] | inhibition [3] [%]
CCN(CC)CCCSc1ccc(-c2ccc(SCCCN(CC)CC)cc2)cc1 | 88.5 | 91.5 | 78.2
Cc1cc(NC2CCCC2)nc(Nc2ccccc2)n1 | 16.4 | 9.56 | 6.13
O=C(CCn1cncn1)N1CCCC(c2[nH]c3ccccc3c2-c2ccncc2)C1 (stereo unspecified) | -2.2 | -3.57 | 1.39
CC(C)N1CCC(N(Cc2ccc(-c3ccc(C(F)(F)F)cc3)cc2)C(=O)Cn2c(SCc3cccc(F)c3F)cc(=O)c3c2CCC3)CC1 | 4.88 | -0.24 | -3.84
CN1CCC(C(=O)N(Cc2ccc(-c3ccc(CNCCc4ccc(S(C)(=O)=O)cc4)cn3)cc2)Cc2ccc3c(c2)OCO3)CC1 | 2.03 | 0.87 | 3.77
O=C(Nc1ccc(Cl)c(Cl)c1)Nc1ccc2nccc(N3CCN(Cc4ccccc4)CC3)c2c1 | 3.7 | 0.94 | 3.64
Cc1ccc(NC(C)C(=O)Nc2ccc(C#N)cc2)cc1S(=O)(=O)N1CCCCC1 (stereo unspecified) | 58.5 | 71.8 | 58.8
